# In PubChem BioAssay AID588382 (National Center for Advancing Translational Sciences (NCATS), 2011):
# Out of some 1,300 compounds screened, about 150 (12%) were called active. Another 30% or so got no clear call; they are omitted. Only a selection was taken, and actives are over-represented in it overall. Unmarked numbers belong to inactive results. The call rests on the fitted dose curve; in most records, active means well fitted cell-killing curve with a large enough effect; inconclusive means small, poorly fitted or top-dose-only effect, or effect the other way; inactive means flat fitted curve, though single readings scatter.
# Test: qHTS of small molecules that selectively kill Giardia lamblia: Hit Validation in HepG2 cytotox;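 further: compound exposure lasted overnight at 37 deg C; nearly all actives have a fitted effect of over 55% in size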;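 on activity change, negative = cytotoxicity: viability measured as cellular ATP by ATPLite luminescence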
# Details: cell viability; Potency: HepG2 cytotoxicity; series mostly up to 38.3 µM; activity change, negative = cytotoxicity: at the top concentration
# Method in brief: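 Counterscreen cytotoxicity: ATPLite luminescence (15 min, room temperature) measured in HepG2 cells exposed overnight at 37 deg C to pin-transferred compound (23 nL) after overnight pre-incubation.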
# On the % scale 0 is the no-effect control and ±100 the full control effect; potency means the concentration at half of the fitted maximal effect.
Compound,"activity change, negative = cytotoxicity",Potency
Cc1ccnc(NC(=O)c2ccc3c(c2)OCO3)c1,–,0.585 µM (active)
CC(Oc1cccnc1[N+](=O)[O-])C(=O)Nc1cccc(Cl)c1 (stereo not drawn),9.9%,–
O=C(COc1cccnc1[N+](=O)[O-])Nc1ccc2c(c1)CCC2,27.1%,–
O=C(N/N=C/c1ccc([N+](=O)[O-])o1)c1ccc2c(c1)OCO2,–,4.65 µM (active)
O=[N+]([O-])c1ccc(COn2nnc3ccccc32)cc1,3.37%,–
O=[N+]([O-])c1ccc(Oc2cccc(Br)c2)c2ccncc12,9.74%,–
CCc1ccc([C@@H]2CC=C(C(=O)O)[C@H](c3cccc(Cl)c3)N2S(=O)(=O)c2ccc(C)cc2)cc1,18.9%,–
O=[N+]([O-])c1ccc(CSc2nnc(-c3cccnc3)o2)cc1,-7.7%,–
COc1ccc(-n2nc([N+](=O)[O-])c(=NCCc3cccc(C)c3)n2O)cc1,5.18%,–
COc1cc(/C=C2\SC(=O)N(Cc3ccc(Cl)cc3)C2=O)cc([N+](=O)[O-])c1O,-0.415%,–
O=C1OC(CN(Cc2ccccc2)Cc2ccccc2)CN1N=Cc1ccc([N+](=O)[O-])o1 (stereo not drawn),5.24%,–
CC(NC(=O)COc1cccnc1[N+](=O)[O-])c1ccc(Cl)cc1Cl (stereo not drawn),8.39%,–
Nc1c(Cl)cc(C2=NCCn3c2c2ccc(C(F)(F)F)cc2[n+]3[O-])cc1Cl,-4.92%,–
CCCSc1ccc2nc(NC(=O)OC)[nH]c2c1,4.95%,–
O=C1NC(=O)/C(=C\c2ccc(Oc3ccc([N+](=O)[O-])cn3)cc2)S1,-15.5%,–
O=[N+]([O-])c1nn(-c2ccc3c(c2)OCCO3)n(O)c1=NCCC1=CCCCC1,1.64%,–
COc1ccccc1-n1cc2c([N+](=O)[O-])cc([N+](=O)[O-])cc2n1,11.2%,–
Cc1cc(C)c2nc(NC(=O)c3ccc([N+](=O)[O-])o3)sc2c1,16.6%,–
CC(C)c1ccc(N=c2c([N+](=O)[O-])nn(-c3ccc4c(c3)OCCO4)n2O)cc1,-4%,–
O=C(c1ccco1)N1CCN(c2c([N+](=O)[O-])nn(-c3cccc(Cl)c3)[n+]2[O-])CC1,20.3%,–
COc1ccc(-n2nc([N+](=O)[O-])c(=NCCc3ccccc3)n2O)cc1,8.74%,–
COC(=O)Nc1nc2ccc(C(=O)c3cccs3)cc2[nH]1,20.5%,–
COc1ccc(CNC(=O)COc2cccnc2[N+](=O)[O-])cc1,15.6%,–
Cc1cc(C(=O)N/N=C/c2ccc(O)c([N+](=O)[O-])c2)n[nH]1,4.19%,–

Compound,"activity change, negative = cytotoxicity",Potency
Cc1cc(Nc2ccccc2)c2c([N+](=O)[O-])cc(C)c(C)c2n1,9.04%,–
COc1ccc(-c2nc(NCCCN(C)C)c3ccccc3n2)cc1,-24.3%,–
O=C(Nc1ccccc1O)c1ccc([N+](=O)[O-])cc1,-1.8%,–
CC(=O)N(/N=C/c1ccc([N+](=O)[O-])o1)c1nc2ccccc2c(=O)n1-c1ccccc1,-17.4%,–
O=C(COc1cccnc1[N+](=O)[O-])Nc1cc(S(=O)(=O)N2CCCCC2)ccc1Cl,22%,–
CCc1cccc(N=c2c([N+](=O)[O-])nn(-c3ccc4c(c3)OCCO4)n2O)c1,4.33%,–
COc1ccc(-c2nc3c(=O)n(C)c(=O)nc-3n(C)n2)cc1,–,1.85 µM (active)
Cn1nc(-c2ccc(F)cc2)nc2c(=O)n(C)c(=O)nc1-2,–,2.61 µM (active)
CCCc1ccc(-c2cc(C(=O)N/N=C/c3ccc([N+](=O)[O-])o3)c3ccccc3n2)cc1,–,3.29 µM (active)
CC(C)CC(=O)Nc1ncc([N+](=O)[O-])s1,4.4%,–
O=C(COc1cccnc1[N+](=O)[O-])NCCc1ccc(Cl)cc1Cl,-9.72%,–
NC(=O)c1ccc(NC(=O)COc2ccc([N+](=O)[O-])cc2Cl)cc1,15.1%,–
CC1=NN(c2nc3ccccc3[nH]2)C(=O)/C1=C/N(C)C,–,0.927 µM (active)
O=C(CSc1cccc[n+]1[O-])Nc1cc2c(cc1Cl)C(=O)c1ccccc1C2=O,-16.8%,–
Cc1ccc(S(=O)(=O)N2CC(C(=O)O)=CC[C@H]2c2ccc(Cl)cc2)cc1,12.5%,–
CCOC(=O)C1=C(C)N=c2s/c(=C\c3ccc(O)c([N+](=O)[O-])c3)c(=O)n2C1c1ccccc1OC (stereo not drawn),-5.81%,–
O=[N+]([O-])c1ccc(/C=N/Nc2nc(-c3ccccc3)c3cc(Br)ccc3n2)o1,11%,–
CN1CCN(c2ccc(NC(=O)c3ccc([N+](=O)[O-])o3)cc2Cl)CC1,–,3.69 µM (active)
Cc1cnc([N+](=O)[O-])n1CCOC(=O)c1cccc(F)c1,15.1%,–
COc1cccc(CN=c2c([N+](=O)[O-])nn(-c3ccccc3C)n2O)c1,8.23%,–
O=C(N/N=C/c1cc2c(cc1[N+](=O)[O-])OCO2)c1ccccn1,-3.77%,–
Cc1ccc(S(=O)(=O)N2[C@@H](c3cccc(Cl)c3)C(C(=O)O)=CC[C@H]2c2cccc(C)c2)cc1,18.2%,–
O=[N+]([O-])c1cccc2nc3ccccc3c(NCCCn3ccnc3[N+](=O)[O-])c12,–,0.0736 µM (active)
CCC(=O)N1CCN(c2ccc(NC(=O)c3ccc([N+](=O)[O-])o3)cc2Cl)CC1,–,3.69 µM (active)
